# According to PMC7862700, “An all-to-all approach to the identification of sequence-specific readers for epigenetic DNA modifications on cytosine”:
# How the values were obtained:
# Assay in all cases: DAPPL (digital affinity profiling via proximity ligation, sequencing); 10 mM Tris-HCl pH 7.5, 50 mM NaCl, 1 mM DTT, 4% glycerol, room temperature, 30 min; GST-TFs on glutathione beads, 16-mer random dsDNA library, 0.1% formaldehyde crosslink after washing; high values mean tight binding
# Conditions in all cases: protein: recombinant; tags: N-terminal GST; dsDNA, one strand shown
# FLI1 = target: T1, FLI1 (Homo sapiens, UniProt Q01543 1-452)
# T1 sequence: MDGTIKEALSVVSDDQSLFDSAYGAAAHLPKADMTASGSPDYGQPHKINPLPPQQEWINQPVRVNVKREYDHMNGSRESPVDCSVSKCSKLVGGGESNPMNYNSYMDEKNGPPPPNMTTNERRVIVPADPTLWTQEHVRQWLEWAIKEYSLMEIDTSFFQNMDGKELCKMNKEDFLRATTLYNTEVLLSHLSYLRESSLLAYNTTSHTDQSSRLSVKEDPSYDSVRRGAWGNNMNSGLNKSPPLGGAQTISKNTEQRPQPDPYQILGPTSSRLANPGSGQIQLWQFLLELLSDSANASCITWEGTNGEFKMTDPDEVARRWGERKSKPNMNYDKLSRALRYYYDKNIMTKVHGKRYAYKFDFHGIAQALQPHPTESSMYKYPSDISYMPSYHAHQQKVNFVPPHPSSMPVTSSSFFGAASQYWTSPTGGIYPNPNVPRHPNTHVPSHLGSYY
# In short: (§1)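 Pools were built from human transcription factors expressed in yeast as GST fusions, captured on glutathione beads and DNA-barcoded, along with a tag-only sample. Incubation with 200 nmole of a 16-mer random double-stranded DNA library lasted 30 min at room temperature in Tris/NaCl/DTT/glycerol buffer, and was followed by washing, 0.1% formaldehyde crosslinking, proximity ligation, PCR amplification and Illumina NextSeq500 sequencing. Binding signal is the quotient of each hexamer's read frequency for a factor and its frequency for the tag-only sample.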
# ELK1 = target: T2, ELK1 (Homo sapiens, UniProt P19419 1-428)
# T2 sequence: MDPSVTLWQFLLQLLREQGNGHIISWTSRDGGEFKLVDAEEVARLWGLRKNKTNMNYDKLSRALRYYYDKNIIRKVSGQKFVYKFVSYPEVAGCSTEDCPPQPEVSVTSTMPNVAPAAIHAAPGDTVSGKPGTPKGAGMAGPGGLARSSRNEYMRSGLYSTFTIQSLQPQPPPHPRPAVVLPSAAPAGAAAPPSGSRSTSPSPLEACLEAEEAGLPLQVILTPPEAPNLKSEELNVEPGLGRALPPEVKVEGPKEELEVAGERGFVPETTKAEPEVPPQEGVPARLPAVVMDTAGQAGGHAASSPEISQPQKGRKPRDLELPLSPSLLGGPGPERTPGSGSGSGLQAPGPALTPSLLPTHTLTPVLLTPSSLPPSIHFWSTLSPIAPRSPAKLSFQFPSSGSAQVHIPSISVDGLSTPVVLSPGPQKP
# In short: as §1
# GABPA = target: T3, GABPA (Homo sapiens, UniProt Q06546 1-454)
# T3 sequence: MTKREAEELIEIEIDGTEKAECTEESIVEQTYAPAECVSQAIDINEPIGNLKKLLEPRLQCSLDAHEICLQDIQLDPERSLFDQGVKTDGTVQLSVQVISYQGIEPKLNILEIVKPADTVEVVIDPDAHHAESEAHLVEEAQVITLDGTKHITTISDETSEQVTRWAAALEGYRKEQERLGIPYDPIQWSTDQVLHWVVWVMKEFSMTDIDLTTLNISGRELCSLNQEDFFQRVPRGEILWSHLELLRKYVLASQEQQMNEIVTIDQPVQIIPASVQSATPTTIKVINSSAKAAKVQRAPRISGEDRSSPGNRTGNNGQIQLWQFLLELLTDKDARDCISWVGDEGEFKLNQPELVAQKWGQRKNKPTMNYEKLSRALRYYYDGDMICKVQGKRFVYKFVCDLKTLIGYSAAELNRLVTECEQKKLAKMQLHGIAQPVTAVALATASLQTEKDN
# In short: as §1
# ERG = target: T4, ERG (Homo sapiens, UniProt P11308 1-479)
# T4 sequence: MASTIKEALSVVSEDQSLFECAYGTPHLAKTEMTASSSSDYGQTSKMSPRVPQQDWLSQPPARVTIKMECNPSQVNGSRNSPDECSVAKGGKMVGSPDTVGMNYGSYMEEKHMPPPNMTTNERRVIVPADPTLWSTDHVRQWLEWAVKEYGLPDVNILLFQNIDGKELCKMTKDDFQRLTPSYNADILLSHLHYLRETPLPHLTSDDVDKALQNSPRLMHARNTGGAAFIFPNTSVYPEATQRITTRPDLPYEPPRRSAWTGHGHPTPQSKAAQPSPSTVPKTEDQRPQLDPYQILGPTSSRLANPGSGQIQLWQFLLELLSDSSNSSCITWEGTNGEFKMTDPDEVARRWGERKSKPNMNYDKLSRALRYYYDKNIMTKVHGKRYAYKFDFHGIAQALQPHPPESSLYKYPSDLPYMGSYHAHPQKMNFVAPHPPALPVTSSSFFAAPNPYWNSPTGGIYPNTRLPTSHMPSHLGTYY
# In short: as §1
# ELF1 = ELF1 (Homo sapiens, UniProt P32519 1-619)
# Sequence of ELF1 (P32519 whole entry): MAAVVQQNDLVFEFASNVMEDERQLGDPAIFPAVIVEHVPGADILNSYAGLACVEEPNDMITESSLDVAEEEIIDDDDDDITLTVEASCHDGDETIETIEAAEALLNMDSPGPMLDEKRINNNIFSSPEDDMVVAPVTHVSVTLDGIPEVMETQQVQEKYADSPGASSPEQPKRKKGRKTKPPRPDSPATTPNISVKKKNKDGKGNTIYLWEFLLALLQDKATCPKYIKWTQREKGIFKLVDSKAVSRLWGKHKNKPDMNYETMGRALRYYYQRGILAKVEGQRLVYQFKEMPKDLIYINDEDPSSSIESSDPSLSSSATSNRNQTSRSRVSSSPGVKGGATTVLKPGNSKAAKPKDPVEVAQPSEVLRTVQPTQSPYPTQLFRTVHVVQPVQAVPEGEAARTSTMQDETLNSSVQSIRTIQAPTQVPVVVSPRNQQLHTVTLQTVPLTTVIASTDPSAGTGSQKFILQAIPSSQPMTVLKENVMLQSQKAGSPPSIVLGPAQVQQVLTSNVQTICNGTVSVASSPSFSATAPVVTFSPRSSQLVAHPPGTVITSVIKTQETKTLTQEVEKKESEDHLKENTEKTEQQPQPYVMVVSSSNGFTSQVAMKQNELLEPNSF
# In short: as §1
# EHF = target: T5, EHF (Homo sapiens, UniProt Q9NZC4 1-300)
# T5 sequence: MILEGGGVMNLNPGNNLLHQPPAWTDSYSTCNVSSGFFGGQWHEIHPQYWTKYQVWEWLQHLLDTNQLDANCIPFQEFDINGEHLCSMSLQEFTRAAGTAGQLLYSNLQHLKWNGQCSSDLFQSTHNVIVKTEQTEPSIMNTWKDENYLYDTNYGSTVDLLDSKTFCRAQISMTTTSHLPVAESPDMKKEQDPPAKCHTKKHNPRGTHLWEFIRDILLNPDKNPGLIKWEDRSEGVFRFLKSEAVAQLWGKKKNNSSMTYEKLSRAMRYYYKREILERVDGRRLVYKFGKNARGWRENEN
# In short: as §1
# SPI1 = SPI1 (Homo sapiens, UniProt P17947 1-270)
# In short: as §1
# SPIB = SPIB (Homo sapiens, UniProt Q01892 1-262)
# Sequence of SPIB (Q01892 whole entry): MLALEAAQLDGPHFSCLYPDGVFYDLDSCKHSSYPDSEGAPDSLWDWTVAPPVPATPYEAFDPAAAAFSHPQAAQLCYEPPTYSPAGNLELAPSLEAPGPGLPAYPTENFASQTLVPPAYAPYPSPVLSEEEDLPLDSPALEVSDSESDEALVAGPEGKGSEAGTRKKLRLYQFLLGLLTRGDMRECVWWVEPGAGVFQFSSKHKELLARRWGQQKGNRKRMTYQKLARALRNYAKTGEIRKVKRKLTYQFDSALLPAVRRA
# In short: as §1
# FEV = target: T6, FEV (Homo sapiens, UniProt Q99581 1-238)
# T6 sequence: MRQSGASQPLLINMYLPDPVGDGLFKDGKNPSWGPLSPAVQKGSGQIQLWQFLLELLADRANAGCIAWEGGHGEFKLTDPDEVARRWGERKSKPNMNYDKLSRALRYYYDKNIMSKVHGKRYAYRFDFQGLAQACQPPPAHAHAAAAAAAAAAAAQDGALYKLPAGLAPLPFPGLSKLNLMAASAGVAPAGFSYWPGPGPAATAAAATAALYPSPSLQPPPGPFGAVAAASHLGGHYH
# In short: as §1
# ETV5 = ETV5 (Homo sapiens, UniProt P41161 1-510)
# Sequence of ETV5 (P41161 whole entry): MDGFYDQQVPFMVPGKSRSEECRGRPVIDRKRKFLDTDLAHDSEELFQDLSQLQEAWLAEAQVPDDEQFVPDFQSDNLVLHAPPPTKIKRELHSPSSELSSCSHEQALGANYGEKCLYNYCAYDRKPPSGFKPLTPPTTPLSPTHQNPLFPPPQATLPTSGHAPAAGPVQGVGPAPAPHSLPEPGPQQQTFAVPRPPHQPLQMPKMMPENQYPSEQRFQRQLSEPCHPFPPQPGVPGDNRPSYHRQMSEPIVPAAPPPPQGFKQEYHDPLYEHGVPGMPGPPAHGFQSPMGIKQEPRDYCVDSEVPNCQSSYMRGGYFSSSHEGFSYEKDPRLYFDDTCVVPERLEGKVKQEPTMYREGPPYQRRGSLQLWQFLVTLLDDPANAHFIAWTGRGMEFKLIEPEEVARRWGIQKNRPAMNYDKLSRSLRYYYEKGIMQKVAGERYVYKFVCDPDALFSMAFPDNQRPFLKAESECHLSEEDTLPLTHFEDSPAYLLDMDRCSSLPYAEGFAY
# In short: as §1
# ELF3 = target: T7, ELF3 (Homo sapiens, UniProt P78545 1-371)
# T7 sequence: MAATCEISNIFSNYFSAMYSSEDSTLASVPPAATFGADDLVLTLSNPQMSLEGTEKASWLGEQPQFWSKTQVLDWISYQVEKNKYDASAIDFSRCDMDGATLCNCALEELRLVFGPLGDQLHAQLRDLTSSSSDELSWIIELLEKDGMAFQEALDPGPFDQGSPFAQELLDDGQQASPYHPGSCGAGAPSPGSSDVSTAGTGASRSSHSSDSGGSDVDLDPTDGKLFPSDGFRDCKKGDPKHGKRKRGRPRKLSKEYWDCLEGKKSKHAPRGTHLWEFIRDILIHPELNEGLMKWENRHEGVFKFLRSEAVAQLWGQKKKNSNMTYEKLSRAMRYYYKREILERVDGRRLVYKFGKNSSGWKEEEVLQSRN
# In short: as §1
# ETV1 = ETV1 (Homo sapiens, UniProt P50549 1-477)
# Sequence of ETV1 (P50549 whole entry): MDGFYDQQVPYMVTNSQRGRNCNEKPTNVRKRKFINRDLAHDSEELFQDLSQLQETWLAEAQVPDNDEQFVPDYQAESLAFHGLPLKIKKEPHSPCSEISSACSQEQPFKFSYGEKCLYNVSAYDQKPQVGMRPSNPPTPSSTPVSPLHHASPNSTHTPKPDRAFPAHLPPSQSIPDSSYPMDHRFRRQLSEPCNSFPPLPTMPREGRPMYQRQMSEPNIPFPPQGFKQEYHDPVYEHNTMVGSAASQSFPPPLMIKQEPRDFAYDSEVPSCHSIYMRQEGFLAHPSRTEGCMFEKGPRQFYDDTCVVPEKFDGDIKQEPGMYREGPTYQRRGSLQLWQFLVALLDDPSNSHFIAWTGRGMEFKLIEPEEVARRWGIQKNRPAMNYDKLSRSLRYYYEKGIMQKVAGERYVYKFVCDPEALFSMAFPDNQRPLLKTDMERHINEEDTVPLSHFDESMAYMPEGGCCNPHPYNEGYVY
# In short: as §1
# ERF = target: T8, ERF (Homo sapiens, UniProt P50548 1-548)
# T8 sequence: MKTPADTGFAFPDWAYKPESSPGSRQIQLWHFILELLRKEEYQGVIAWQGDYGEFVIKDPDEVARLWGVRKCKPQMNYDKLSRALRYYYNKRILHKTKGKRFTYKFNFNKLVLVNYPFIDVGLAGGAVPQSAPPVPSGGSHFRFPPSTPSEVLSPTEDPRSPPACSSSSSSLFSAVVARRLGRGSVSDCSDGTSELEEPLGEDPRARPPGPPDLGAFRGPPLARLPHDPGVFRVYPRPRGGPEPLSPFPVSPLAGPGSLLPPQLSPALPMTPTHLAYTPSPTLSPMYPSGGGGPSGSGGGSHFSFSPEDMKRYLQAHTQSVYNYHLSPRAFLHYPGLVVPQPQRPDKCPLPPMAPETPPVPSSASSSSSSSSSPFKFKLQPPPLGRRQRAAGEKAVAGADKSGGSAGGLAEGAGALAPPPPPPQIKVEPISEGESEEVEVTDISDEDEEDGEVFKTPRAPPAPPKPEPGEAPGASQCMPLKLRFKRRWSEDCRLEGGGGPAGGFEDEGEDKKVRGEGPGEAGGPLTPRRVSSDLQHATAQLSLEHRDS
# In short: as §1
# ETV3L = target: T9, ETV3L (Homo sapiens, UniProt Q6ZN32 1-361)
# T9 sequence: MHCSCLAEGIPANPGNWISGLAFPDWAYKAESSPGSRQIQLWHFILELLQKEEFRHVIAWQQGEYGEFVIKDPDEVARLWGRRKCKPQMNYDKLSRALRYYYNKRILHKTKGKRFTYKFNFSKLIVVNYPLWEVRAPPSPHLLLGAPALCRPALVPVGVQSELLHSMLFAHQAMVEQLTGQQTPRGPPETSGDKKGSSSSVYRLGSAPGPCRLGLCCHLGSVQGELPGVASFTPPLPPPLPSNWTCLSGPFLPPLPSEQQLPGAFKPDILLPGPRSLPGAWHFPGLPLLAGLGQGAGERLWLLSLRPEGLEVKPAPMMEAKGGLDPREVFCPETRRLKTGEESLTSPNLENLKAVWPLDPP
# In short: as §1
# ETS2 = target: T10, ETS2 (Homo sapiens, UniProt P15036 1-469)
# T10 sequence: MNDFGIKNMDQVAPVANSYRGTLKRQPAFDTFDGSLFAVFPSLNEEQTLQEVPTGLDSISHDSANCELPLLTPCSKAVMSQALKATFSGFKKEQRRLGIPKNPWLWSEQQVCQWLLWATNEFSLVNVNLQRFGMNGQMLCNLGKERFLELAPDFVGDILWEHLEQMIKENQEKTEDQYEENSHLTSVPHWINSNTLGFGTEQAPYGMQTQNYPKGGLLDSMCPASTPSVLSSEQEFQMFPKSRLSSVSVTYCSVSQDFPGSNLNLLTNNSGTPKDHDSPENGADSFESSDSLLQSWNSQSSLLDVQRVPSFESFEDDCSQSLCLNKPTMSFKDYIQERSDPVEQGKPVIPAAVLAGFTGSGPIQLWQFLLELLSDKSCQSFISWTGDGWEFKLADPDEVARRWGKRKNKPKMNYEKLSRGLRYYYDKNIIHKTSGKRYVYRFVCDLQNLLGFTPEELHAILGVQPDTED
# In short: as §1
# ETV7 = target: T11, ETV7 (Homo sapiens, UniProt Q9Y603 1-341)
# T11 sequence: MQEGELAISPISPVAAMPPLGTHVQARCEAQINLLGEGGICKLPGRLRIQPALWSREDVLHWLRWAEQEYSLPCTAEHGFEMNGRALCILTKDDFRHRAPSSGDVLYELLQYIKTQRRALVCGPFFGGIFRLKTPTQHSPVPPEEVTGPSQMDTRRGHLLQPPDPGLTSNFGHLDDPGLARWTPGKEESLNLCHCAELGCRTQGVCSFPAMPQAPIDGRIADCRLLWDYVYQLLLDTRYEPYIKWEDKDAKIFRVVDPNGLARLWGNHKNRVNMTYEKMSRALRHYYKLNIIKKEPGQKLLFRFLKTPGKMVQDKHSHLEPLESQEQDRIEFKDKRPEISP
# In short: as §1
# ETV3 = target: T12, ETV3 (Homo sapiens, UniProt P41162-2 1-143)
# T12 sequence: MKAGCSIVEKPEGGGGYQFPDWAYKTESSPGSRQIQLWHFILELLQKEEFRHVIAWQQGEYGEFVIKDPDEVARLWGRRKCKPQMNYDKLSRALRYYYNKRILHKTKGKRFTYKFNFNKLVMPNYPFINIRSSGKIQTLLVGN
# In short: as §1
# ETV6 = ETV6 (Homo sapiens, UniProt P41212 1-452)
# Sequence of ETV6 (P41212 whole entry): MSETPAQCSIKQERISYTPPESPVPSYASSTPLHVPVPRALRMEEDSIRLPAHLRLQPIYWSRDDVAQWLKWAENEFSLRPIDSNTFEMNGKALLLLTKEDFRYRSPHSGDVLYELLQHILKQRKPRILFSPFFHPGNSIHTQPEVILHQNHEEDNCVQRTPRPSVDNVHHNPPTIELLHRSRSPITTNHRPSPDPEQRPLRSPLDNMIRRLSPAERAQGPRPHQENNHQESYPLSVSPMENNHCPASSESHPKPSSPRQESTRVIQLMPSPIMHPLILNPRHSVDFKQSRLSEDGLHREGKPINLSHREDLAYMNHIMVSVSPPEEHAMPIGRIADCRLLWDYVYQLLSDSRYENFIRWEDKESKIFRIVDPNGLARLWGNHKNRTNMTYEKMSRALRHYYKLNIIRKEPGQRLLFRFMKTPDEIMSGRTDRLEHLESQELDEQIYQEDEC
# In short: as §1
sequence,measurement,setting,value
AGTGGT,binding signal,FLI1,"1.04 fold enrichment (6-mer frequency, TF over GST control)"
same,binding signal,ELK1,"1.03 fold enrichment (6-mer frequency, TF over GST control)"
same,binding signal,GABPA,"1.09 fold enrichment (6-mer frequency, TF over GST control)"
same,binding signal,ERG,"1.06 fold enrichment (6-mer frequency, TF over GST control)"
same,binding signal,ELF1,"1.06 fold enrichment (6-mer frequency, TF over GST control)"
same,binding signal,EHF,"1.11 fold enrichment (6-mer frequency, TF over GST control)"
same,binding signal,SPI1,"1.42 fold enrichment (6-mer frequency, TF over GST control)"
same,binding signal,SPIB,"1.22 fold enrichment (6-mer frequency, TF over GST control)"
same,binding signal,FEV,"1.02 fold enrichment (6-mer frequency, TF over GST control)"
same,binding signal,ETV5,"1.14 fold enrichment (6-mer frequency, TF over GST control)"
same,binding signal,ELF3,"1.01 fold enrichment (6-mer frequency, TF over GST control)"
same,binding signal,ETV1,"1.02 fold enrichment (6-mer frequency, TF over GST control)"
same,binding signal,ERF,"1.14 fold enrichment (6-mer frequency, TF over GST control)"
same,binding signal,ETV3L,"1.06 fold enrichment (6-mer frequency, TF over GST control)"
same,binding signal,ETS2,"1.12 fold enrichment (6-mer frequency, TF over GST control)"
same,binding signal,ETV7,"1.14 fold enrichment (6-mer frequency, TF over GST control)"
same,binding signal,ETV3,"1.09 fold enrichment (6-mer frequency, TF over GST control)"
same,binding signal,ETV6,"1.11 fold enrichment (6-mer frequency, TF over GST control)"
